Screening results deposited in PubChem by National Center for Advancing Translational Sciences (NCATS).
TDP1 inh – qHTS Assay for Inhibitors of Tyrosyl-DNA Phosphodiesterase (TDP1); Tyrosyl-DNA phosphodiesterase 1 (Homo sapiens), Q9NUW8; recombinant TDP1, AlphaScreen DNA substrate cleavage; Potency, µM (highest dose often 130 µM), usual class: inhibitors; 350,000 compounds, 0.28% hits; also: nearly all actives have a fitted effect of over 40% in size
Target sequence (Q9NUW8 whole entry, looked up): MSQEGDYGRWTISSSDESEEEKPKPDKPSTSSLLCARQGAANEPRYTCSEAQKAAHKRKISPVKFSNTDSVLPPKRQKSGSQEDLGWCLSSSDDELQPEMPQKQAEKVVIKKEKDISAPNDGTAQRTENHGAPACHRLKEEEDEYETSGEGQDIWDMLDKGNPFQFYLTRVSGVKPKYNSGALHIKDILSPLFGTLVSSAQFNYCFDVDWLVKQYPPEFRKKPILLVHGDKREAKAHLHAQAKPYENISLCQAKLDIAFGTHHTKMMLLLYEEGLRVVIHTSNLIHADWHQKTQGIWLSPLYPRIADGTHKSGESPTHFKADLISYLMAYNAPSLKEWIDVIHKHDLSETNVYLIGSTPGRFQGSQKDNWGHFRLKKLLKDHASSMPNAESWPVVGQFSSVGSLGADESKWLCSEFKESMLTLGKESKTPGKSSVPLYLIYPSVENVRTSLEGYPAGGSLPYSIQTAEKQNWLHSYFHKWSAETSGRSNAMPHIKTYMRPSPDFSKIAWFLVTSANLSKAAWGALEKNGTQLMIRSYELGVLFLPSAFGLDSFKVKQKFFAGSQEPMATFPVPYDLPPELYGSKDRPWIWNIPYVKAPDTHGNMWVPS
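E. coli-derived human Tdp1, 1 nM final. Cpd preinc 15 min RT; substrate 15 nM final, 5 min RT; AS bead mix 10 ug/ml final, 10 min RT. Signal loss = tyrosine-FITC cleavage. No-enzyme wells = max signal.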
TGFb SMAD3 inh – qHTS for Inhibitors of TGF-b; HepG2 CAGA-GFP TGF-b/SMAD3 reporter, GFP fluorescence, 18 h; TGF-beta stimulated, 500 pg/mL final; Potency, µM (series often up to 46.1 µM), actives largely listed as inhibitors; 410,000 compounds, 1.2% hits; also: nearly all actives have a fitted effect of over 65% in size
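Per well, imaged GFP fluorescence of HEPG2 CAGA-GFP cells gives the signal; cells get compound, then TGF-beta (500 pg/mL final), 18 h at 37 degrees C; %Activity versus -TGF-beta and +DMSO controls.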
TDP1 cell CPT – qHTS for Inhibitors of human tyrosyl-DNA phosphodiesterase 1 (TDP1): qHTS in cells in presence of CPT; chicken DT40 Tdp1-/-;hTDP1 cells + 20 nM CPT, ATP luminescence, 48 h; Potency, µM (doses to about 46.2 µM), actives largely listed as inhibitors; 420,000 compounds, 12% hits; AID 686979, 2013; also: nearly all actives have a fitted effect of over 55% in size
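Chicken DT40 Tdp1-/- cells complemented with human TDP1, 400 cells/well, exposed to compounds plus 20 nM camptothecin for at least 48 h at 37 C; viability read as ATP content by CellTiter-Glo luminescence.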
TDP1 cell noCPT – qHTS for Inhibitors of human tyrosyl-DNA phosphodiesterase 1 (TDP1): qHTS in cells in absence of CPT. DT40 Tdp1-/- hTDP1 cells, no CPT, ATP luminescence, 48 h. Potency, µM (series often up to 46.2 µM), usual class: inhibitors. 420,000 compounds, 15% hits. AID 686978, 2013; also: nearly all actives have a fitted effect of over 55% in size
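Compound effects on proliferation are scored in DT40 Tdp1-/-;hTDP1 cells in the absence of CPT. ATP levels (CellTiter-Glo luminescence) are recorded after a ≥48 hr, 37 °C incubation.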
IL-1B inflam inh – qHTS for Inhibitors of Inflammasome Signaling: IL-1-beta AlphaLISA Primary Screen; THP-1 LPS/ATP IL-1B secretion, AlphaLISA, 16 h; hits give low values; activity change, % at 57.5 µM; 360,000 compounds, 4.7% hits; in the data active = activity change below about -50%; inconclusive = mostly about -30% to -49%
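Secreted IL-1B measured by AlphaLISA bead assay after 16 h compound exposure of THP-1 cells; compounds (final up to 57.5 uM) added 1 h before LPS (250 ng/mL) and ATP (1.25 mM) stimulation; lower signal means less secretion.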
HepG2 tox – qHTS for Inhibitors of TGF-b: Cytotox Counterscreen; AID 588856, 2011; Potency, µM (top dose mostly 46.1 µM), usual class: cytotoxic; HepG2 CAGA-GFP viability, ATP luminescence, 18 h; 410,000 compounds, 0.76% hits
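HepG2 CAGA-GFP cells (1000/well, DMEM with 1% FBS) received compound, then TGF-beta at 500 pg/mL final, and were incubated 18 hours at 37 degrees C. Viability was read by CellTiter-Glo luminescence. Media-only wells were set as complete cell-killing and DMSO as no toxicity.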
Hits are given with their value; i = inactive; ? = inconclusive; nt = no result shown; [ ] = another dose, or the depositor's remark. Rows were chosen to be rich in hits. Some 18% of all compounds tested hit in one or more screens of this group. Unless noted, calls follow the shape of the dose curve; as a rule, active = well fitted curve in the direction sought with a large enough effect; inconclusive = small, poorly fitted or top-dose-only effect, or another doubt; inactive = no such curve, though single readings can be large; an effect the other way counts as inactive or inconclusive.

SMILES | TDP1 inh | TGFb SMAD3 inh | TDP1 cell CPT | TDP1 cell noCPT | IL-1B inflam inh | HepG2 tox
Fc1cccc(-c2cc3nc4c(c(NCc5ccco5)n3n2)CCCC4)c1 | i | ? | ? | i | -92.3 | i
COC(=O)c1ccc(/C=C2/SC(=S)N(CCCC(=O)Nc3ccccn3)C2=O)cc1 | i | i | 21µM | 21µM | i | i
O=C(NC(=S)Nc1ccccc1N1CCCCC1)c1ccco1 | i | 11µM | 15µM | ? | i | i
CCn1cc(C(=O)O)c(=O)c2cnc(N3CCN(C(=S)NC(=O)c4ccccc4)CC3)nc21 | i | i | i | i | ? | i
Cn1c(SCc2cccc(C#N)c2)nc2ccccc2c1=O | nt | i | ? | ? | -50 | i
CCOC(=O)c1c(C)n(C)c2ccc(OCC(O)CN3CCN(C)CC3)cc12 (stereo unspecified) | i | i | i | i | i | i
CCCCCCCCN1C(=O)[C@H](CC(=O)NCc2cccs2)C[C@@]2(C(=O)OCC)CCCC=C12 | nt | nt | ? | 16.4µM | -61.9 | nt
O=C(CCC(=O)Nc1ccc(F)cc1)N/N=C/c1cc([N+](=O)[O-])ccc1O | i | i | i | ? | i | i
O=C(C[C@@H]1C/C=C\CC[C@@H](Cc2ccc(F)cc2)C(=O)OC[C@@H]2CCCN2C1=O)N[C@H](CO)Cc1ccccc1 | i | i | 16µM | 18µM | i | i
Cc1ccc(-n2c(O)c(C=NC3CCS(=O)(=O)C3)c3ccccc3c2=O)c(C)c1 (stereo unspecified) | i | i | 21µM | ? | nt | i
CC(=O)N1CC(C)Sc2ccc(S(=O)(=O)NCCc3ccc(C)cc3)cc21 (stereo unspecified) | i | i | 18µM | 7.3µM | i | i
O=S(=O)(c1ccccc1)N(CC(O)COc1ccccc1)c1ccccc1 (stereo unspecified) | i | i | ? | ? | i | i
CN(C)c1nc(OCCNC(=O)Nc2ccccc2)nc(N2CCCCC2)n1 | i | i | i | i | i | i
CCCN(CC1CC1)C(=S)NC(=O)c1cc(Br)ccc1Cl | i | i | ? | 16.4µM | i | i
O=C(Nc1ccccc1Cl)C1CCN(Cc2cnn(-c3ccccc3)c2-n2cccc2)CC1 | i | ? | 16µM | 23µM | i | i
COc1cccc(/C=C/C(=O)OCC(=O)NC2CC2)c1OC | i | i | i | i | i | i
CN(Cc1cccc(Cl)c1Cl)C(=O)c1ccccc1SCC(=O)N1CCCC1 | nt | ? | 11.6µM | 13µM | i | i
COc1ccc(CC(=O)OCC(=O)Nc2cc(Cl)ccc2C)cc1 | i | i | i | i | i | i
CC(C)(CNC(=S)NCCc1ccccc1)CNC(=S)NCCc1ccccc1 | i | 16µM | 8.2µM | 29µM | -70 | i
Cc1ccc(CSc2c(C)cnc3c2c(=O)n(C)c(=O)n3C)cc1 | i | i | 23µM | ? | nt | i
Cc1cccc(-n2cc(-c3ccc([N+](=O)[O-])cc3)[nH]c2=S)c1 | i | i | i | i | i | i
CCc1cccc2c1NC1(CCCC1)CC2C (stereo unspecified) | i | i | ? | 20.6µM | i | i
N#CC1=C(Nc2ccccc2Cl)SC(c2ccccc2O)NC1=O (stereo unspecified) | i | i | 21µM | ? | i | i
COC(=O)c1ccccc1NC(=S)NC(=O)c1cccc2ccccc12 | i | ? | 16µM | ? | i | i
CCOC(=O)C1CCN(C(=O)CNC(=O)c2nn(-c3ccc(OC)c(OC)c3)c(=O)c3ccccc23)CC1 | i | i | i | ? | i | i
